The nature of assay [1]: anti-His antibody binders, primary screen, artefact control for SMM control protein annotation, biochemical, small-molecule microarray, 635 nm fluorescence (AID 1128).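 Further: score merges feature fluorescence with signal-to-noise for each printed compound spot.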 The conditions noted are these: anti-His Alexa647 antibody binding, higher = more signal.
The subject of assay [2] is Human papillomavirus type 1a E7 protein (residues 1-88). In words: HPV1a E7 small-molecule binders, primary screen, biochemical, small-molecule microarray, residues 1-88, 635 nm (AID 1129). The settings on record: small-molecule microarray binding, fluorescence 635 nm; higher = more signal.
Assay [3] concerns the target Focal adhesion kinase 1 (Homo sapiens) (UniProt Q05397). The assay is described as follows: small-molecule microarray binders of FAK, primary screen, biochemical, 635/667 nm fluorescence, BSA, DTT (AID 1130).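 Further: composite of spot emission at 667 nm and signal to noise over triplicate slides.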 The conditions noted are these: PTK2 binding, 635 nm fluorescence, higher = more signal.
Assay [4] relates to Fibrinogen (Alexa647-labelled). The assay is described as follows: fibrinogen binders on compound microarrays, profiling panel, artefact control for SMM control-protein annotation, biochemical, small-molecule microarray, 635/667 nm fluorescence (AID 1131).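 Further: z-score merges 667 nm fluorescence with per-spot signal-to-noise over triplicate slides.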 The conditions noted are these: fibrinogen-A647 binding fluorescence, higher = more signal.
Assay [5] deals with Follistatin (Homo sapiens) (UniProt P19883). The assay is described as follows: follistatin binders on small-molecule microarrays, primary screen, biochemical, small-molecule microarray, 635/667 nm fluorescence (AID 1132). The settings on record: FST binding, 635 nm fluorescence, higher = more signal.
Chain of Follistatin (Homo sapiens) (P19883 whole entry, looked up): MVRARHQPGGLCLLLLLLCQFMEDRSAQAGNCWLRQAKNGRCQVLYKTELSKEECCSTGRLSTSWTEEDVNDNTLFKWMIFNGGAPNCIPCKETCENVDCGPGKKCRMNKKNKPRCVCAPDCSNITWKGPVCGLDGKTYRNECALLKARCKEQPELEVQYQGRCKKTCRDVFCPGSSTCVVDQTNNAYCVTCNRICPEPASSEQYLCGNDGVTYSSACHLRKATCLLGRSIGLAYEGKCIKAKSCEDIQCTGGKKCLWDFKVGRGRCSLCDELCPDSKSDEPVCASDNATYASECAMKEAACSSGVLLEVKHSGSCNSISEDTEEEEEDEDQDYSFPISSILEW
Assay [6] concerns the target Fibroblast growth factor 2 (Homo sapiens) (UniProt P09038). In words: FGF2 binders on small-molecule microarrays, primary screen, biochemical, small-molecule microarray, 635/667 nm fluorescence (AID 1133). The settings on record: small-molecule microarray binding, FGF2, fluorescence 635/667; higher = more signal.
Assay [7] in a line: mitochondrial membrane potential change in A549 cells, profiling panel, cell-based, JC-1 fluorescence, basal, 24 h, 100 nL (AID 1138).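 Further: A549 lung adenocarcinoma cells under basal conditions with no added stimulus; test concentration not given here.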 The conditions noted are these: higher = more signal.
In assay [8] the test system is Lefty1. The assay is described as follows: Lefty1 binders on small-molecule microarrays, primary screen, biochemical, small-molecule microarray, 635/667 nm fluorescence (AID 1139). The settings on record: small-molecule microarray binding, fluorescence 635/667; higher = more signal.
The test system of assay [9] is wheat germ agglutinin (Triticum aestivum), Alexa647-labelled. In words: wheat germ agglutinin binders on compound microarrays, profiling panel, artefact control for SMM control-protein annotation, biochemical, small-molecule microarray, 635/667 nm fluorescence (AID 1140).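 Further: score merges 667 nm feature emission with signal to noise over triplicate slides.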 The settings on record: WGA-A647 binding, 635 nm fluorescence, higher = more signal.
For assay [10], the target named is Luciferin 4-monooxygenase (Photinus pyralis) (UniProt P08659). In words: firefly luciferase enzyme inhibitors, primary screen, biochemical, luminescence, purified enzyme, 2006 set (AID 1141).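 Further: cell-free assay with purified firefly luciferase at 100 ng per well in PBS; test concentration not given here.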 The conditions noted are these: SteadyGlo luminescence, 30 min, higher = more signal, called active from +8 up or from −8 down.
Chain of Luciferin 4-monooxygenase (Photinus pyralis) (P08659 whole entry, looked up): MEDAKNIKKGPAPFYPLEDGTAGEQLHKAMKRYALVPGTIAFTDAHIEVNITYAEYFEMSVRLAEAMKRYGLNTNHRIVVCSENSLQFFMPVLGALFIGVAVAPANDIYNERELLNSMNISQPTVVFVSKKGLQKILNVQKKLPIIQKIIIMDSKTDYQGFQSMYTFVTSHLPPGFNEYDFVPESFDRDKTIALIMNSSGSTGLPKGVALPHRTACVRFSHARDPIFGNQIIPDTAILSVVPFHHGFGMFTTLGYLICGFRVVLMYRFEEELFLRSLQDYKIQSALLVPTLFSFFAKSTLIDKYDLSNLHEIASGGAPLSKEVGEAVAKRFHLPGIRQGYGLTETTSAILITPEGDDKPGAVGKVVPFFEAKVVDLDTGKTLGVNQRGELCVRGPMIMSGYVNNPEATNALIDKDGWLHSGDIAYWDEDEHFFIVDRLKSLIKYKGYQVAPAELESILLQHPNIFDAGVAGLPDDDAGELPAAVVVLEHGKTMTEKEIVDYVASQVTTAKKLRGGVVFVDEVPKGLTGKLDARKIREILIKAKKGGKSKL
The subject of assay [11] is Wnt5a (protein binding on small-molecule microarray). The assay is described as follows: Wnt5a binders on small-molecule microarray, primary screen, biophysical, 635/667 nm fluorescence (AID 1142).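 Further: fluorescence read at 667 nm with signal to noise per printed feature.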 The settings on record: 635 nm fluorescence, higher = more signal.
A short description of assay [12]: cell viability in Huh7 cells, primary screen, cytotoxicity control for HCV replication inhibitor project, CellTiter-Glo luminescence, basal, 48 h (AID 1143).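 Further: Huh7 hepatoma cells carrying a hepatitis C replication reporter with no stimulus; test concentration not given here.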 The settings on record: Huh7 HCV replicon, higher = more signal, called active from +8 up or from −8 down. (ATP-based viability assays read luminescence as a measure of living cells.)
Assay [13] in a line: P. aeruginosa biofilm formation inhibitors, primary screen, PAO1 strain, BacTiter-Glo luminescence, LB-PBS (AID 1144). The conditions noted are these: 12 h, higher = more signal.
Assay [14] can be described thus: CREB reporter modulators without forskolin, primary screen, cell-based, PC12, CRE-LacZ reporter, unstimulated (AID 1145). The settings on record: no forskolin, luminescence, 4.5 h, higher = more signal, called active from +8 up or from −8 down.
The nature of assay [15]: CREB reporter modulators under forskolin, primary screen, cell-based, PC12, CRE-LacZ reporter, forskolin-stimulated (AID 1146).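 Further: PC12 cells with 6xCRE LacZ reporter stimulated by forskolin 10 µM; beta-galactosidase reporter signal reflecting CREB driven transcription.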 The conditions noted are these: luminescence, 4.5 h, higher = more signal, called active from +8 up or from −8 down.
In assay [16] the target is Streptavidin (Streptomyces avidinii) (UniProt P22629). In words: streptavidin binders on small-molecule microarray, primary screen, artefact control for SMM compound annotation, biophysical, 635/667 nm fluorescence (AID 1147).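 Further: signal reflects streptavidin binding to arrayed compounds as a control protein.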 The conditions noted are these: streptavidin binding, higher = more signal.
Chain of Streptavidin (Streptomyces avidinii) (P22629 whole entry, looked up): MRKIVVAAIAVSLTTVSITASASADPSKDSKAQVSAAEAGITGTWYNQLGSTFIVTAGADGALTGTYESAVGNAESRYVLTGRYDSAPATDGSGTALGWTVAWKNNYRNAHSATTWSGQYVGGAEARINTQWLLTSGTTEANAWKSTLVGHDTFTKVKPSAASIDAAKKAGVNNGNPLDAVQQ
A short description of assay [17]: small-molecule binders of probe aInhba, primary screen, biochemical, small-molecule microarray, 635/667 nm fluorescence (AID 1148).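 Further: score merges 667nm spot fluorescence with signal-to-noise for antibody binding to printed compounds.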 The settings on record: higher = more signal.
The target in assay [18] is Torsin-1A (Homo sapiens) (UniProt O14656). In words: torsin A binders from cell lysate, primary screen, small-molecule microarray, wild-type, 635/667 nm (AID 1149). The settings on record: COS7 hTOR1A-WT lysate, 635 nm fluorescence, higher = more signal.
Chain of Torsin-1A (Homo sapiens) (O14656 whole entry, looked up): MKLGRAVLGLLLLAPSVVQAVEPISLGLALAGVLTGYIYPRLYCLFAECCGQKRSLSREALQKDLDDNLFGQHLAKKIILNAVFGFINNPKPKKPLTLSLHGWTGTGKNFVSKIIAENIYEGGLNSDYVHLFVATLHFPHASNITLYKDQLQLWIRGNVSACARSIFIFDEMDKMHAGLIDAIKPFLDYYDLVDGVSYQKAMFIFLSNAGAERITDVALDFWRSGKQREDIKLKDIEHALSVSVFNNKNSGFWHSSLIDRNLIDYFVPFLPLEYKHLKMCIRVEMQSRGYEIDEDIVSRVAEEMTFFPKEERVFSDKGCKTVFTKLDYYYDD
Assay [19] has the same target. In words: small-molecule binders of mutant TOR1A in lysate, primary screen, cell lysate, small-molecule microarray, COS7 lysate, 635/667 nm fluorescence (AID 1150).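 Further: score pools 667 nm emission and signal to noise measuring lysate protein binding.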 The settings on record: COS7 hTOR1A mutant lysate, 635 nm fluorescence, higher = more signal.
For assay [20], the system named is Sonic hedgehog protein (Shh). The assay is described as follows: small-molecule binders of Shh protein, primary screen, biochemical, small-molecule microarray, 635/667 nm fluorescence (AID 1151).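 Further: Shh protein binding to compounds spotted on small-molecule microarray slides; score combines spot fluorescence intensity with signal-to-noise across triplicate slides.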 The settings on record: small-molecule microarray binding, 635 nm fluorescence; higher = more signal.

Calls of active or inactive are those of the source. Unless noted, how the calls were made is not given here.

Chain of Focal adhesion kinase 1 (Homo sapiens) (Q05397 whole entry, looked up): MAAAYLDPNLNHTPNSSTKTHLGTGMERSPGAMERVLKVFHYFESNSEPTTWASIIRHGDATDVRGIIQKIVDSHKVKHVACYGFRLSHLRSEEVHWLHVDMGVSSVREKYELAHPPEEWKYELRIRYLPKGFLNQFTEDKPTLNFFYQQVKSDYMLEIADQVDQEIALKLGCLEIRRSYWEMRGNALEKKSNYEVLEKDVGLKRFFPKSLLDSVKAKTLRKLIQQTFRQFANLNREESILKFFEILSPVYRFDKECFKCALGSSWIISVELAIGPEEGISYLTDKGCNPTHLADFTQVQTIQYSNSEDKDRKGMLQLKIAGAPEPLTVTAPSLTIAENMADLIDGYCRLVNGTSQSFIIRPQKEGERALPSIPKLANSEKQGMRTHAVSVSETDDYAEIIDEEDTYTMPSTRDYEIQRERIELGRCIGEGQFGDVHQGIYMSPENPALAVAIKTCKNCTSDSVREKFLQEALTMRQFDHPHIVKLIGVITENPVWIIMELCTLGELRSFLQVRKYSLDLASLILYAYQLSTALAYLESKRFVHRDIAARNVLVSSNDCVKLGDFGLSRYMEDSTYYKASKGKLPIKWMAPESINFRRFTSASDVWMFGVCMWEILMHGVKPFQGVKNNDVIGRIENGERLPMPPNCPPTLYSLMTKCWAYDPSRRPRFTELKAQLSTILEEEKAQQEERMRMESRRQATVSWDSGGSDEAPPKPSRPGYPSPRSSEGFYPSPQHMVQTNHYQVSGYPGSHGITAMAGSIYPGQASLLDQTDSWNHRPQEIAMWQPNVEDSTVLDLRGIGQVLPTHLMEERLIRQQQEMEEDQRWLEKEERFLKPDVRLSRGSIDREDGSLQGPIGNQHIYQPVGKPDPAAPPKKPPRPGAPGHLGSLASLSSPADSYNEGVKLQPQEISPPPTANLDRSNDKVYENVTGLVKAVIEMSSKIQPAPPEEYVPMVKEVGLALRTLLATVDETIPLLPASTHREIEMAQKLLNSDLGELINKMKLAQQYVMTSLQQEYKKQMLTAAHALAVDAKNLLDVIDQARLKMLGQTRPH
Chain of Fibroblast growth factor 2 (Homo sapiens) (P09038 whole entry, looked up): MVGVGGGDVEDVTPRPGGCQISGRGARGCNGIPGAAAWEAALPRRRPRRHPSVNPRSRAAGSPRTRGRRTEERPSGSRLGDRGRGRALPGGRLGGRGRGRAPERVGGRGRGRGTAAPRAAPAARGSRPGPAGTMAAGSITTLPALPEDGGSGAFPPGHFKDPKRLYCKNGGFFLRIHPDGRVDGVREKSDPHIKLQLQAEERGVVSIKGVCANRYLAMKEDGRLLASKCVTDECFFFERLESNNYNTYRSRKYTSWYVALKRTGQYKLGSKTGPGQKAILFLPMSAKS

In the case of `COC(=O)[C@@]1(Cc2ccccc2)[C@H]2c3cc(C(=O)N4CCCC4)n(Cc4ccc(OC(F)(F)F)cc4)c3C[C@H]2CN1C(=O)c1ccccc1`, the composite z-score is 1.52 in assay [1]; 1.24 in assay [2]; 0.653 in assay [3]; 0.892 in assay [4]; 0.575 in [5]; -0.65 in assay [6]. Further, the composite z-score in [8] was -0.577; in assay [9] it was 1.16; in assay [11], 1.01; in [16] it was 1.64; in assay [17], 1.08; in assay [18], -0.429. The composite z-score is 0.969 in assay [19] and -1.44 in [20]. The z-score in assay [7] is 0.989; in [10] it was 1 (inactive); in [12], -2.44 (inactive); in assay [13] it was 0.0853 (inactive); in assay [14], 2.49 (inactive); in [15] it was 2.25 (inactive).

Turning to `COc1ccc(CCNC(=O)[C@@H]2c3ccccc3C(=O)N(Cc3ccccc3)[C@H]2c2ccc(CO)cc2)cc1`, the composite z-score is 0.597 in assay [1]; 0.529 in assay [2]; -0.0502 in assay [3]; -0.279 in assay [4]; 0.987 in assay [5]; 0.363 in [6]. Besides, the composite z-score in assay [8] is 0.442; in assay [9] it was 0.791; in [11], -0.039; in assay [16] it was 0.0585; in assay [17], -0.0195; in assay [18] it was -0.447. The figures for the composite z-score in [19] and in [20] were 0.954 and 0.832, respectively. Moreover, the z-score in assay [7] was 1.77; in [10], 0.582 (inactive); in [12] it was -2.05 (inactive); in [13], -1.57 (inactive); in assay [14], 0.971 (inactive); in [15], -1.15 (inactive).

`C[C@@]1([C@@H](NC(=O)c2cccs2)c2ccc(-c3ccccc3)cc2)C[C@H]1C1CCCCC1`: the composite z-score was -1.16 in assay [1]; -0.678 in assay [2]; 0.429 in assay [3]; -1.76 in [4]; -0.27 in [5]; -1.48 in assay [6]. Further, the composite z-score is -0.507 in assay [8]; -1.45 in [9]; -0.465 in assay [11]; -0.649 in assay [16]; -0.157 in [17]; -1.24 in assay [18]. Further, the composite z-score in assay [19] was -0.787; in assay [20] it was -1.46. In addition, the z-score in [7] was -0.255; in [10], 1.44 (inactive); in assay [12] it was -4.41 (inactive); in assay [13], 0.141 (inactive); in [14] it was 0.201 (inactive); in assay [15] it was -0.169 (inactive).

Regarding `COCCCNC(=O)[C@@]1(Cc2ccccc2I)c2ccccc2C(=O)N(Cc2ccccc2Cl)[C@H]1c1ccc(CO)cc1`, the composite z-score in assay [1] was 1.25; in assay [2], 0.494; in [3], 0.692; in [4], 0.912; in [5], 0.583; in assay [6], -0.125. The composite z-score in assay [8] was 0.246; in [9] it was 0.897; in assay [11] it was -0.193; in assay [16], 1.46; in assay [17], -0.0538; in assay [18], -0.0444. Moreover, the composite z-score in assay [19] was -0.078; in assay [20], 0.191. Further, the z-score is 0.723 in assay [7]; 1.29 (inactive) in [10]; -4.15 (inactive) in assay [12]; -1.72 (inactive) in [13]; -0.529 (inactive) in assay [14]; -0.656 (inactive) in assay [15].

As to `C=CC[C@@]1(C(=O)NCCN2CCOCC2)N=C(c2ccc(OCCCO)cc2)O[C@@H]1c1ccccc1`, the composite z-score was 0.432 in [1]; 1.24 in assay [2]; 0.49 in [3]; 0.755 in [4]; 1.46 in assay [5]; 1.73 in assay [6]. In addition, the composite z-score in assay [8] was 1.55; in [9], 0.978; in assay [11] it was 1.32; in assay [16], 0.803; in assay [17], 0.328; in [18], 1.24. For the same compound, the composite z-score in assay [19] was 0.94; in assay [20], 2.1. Further, the z-score in [7] was -0.185; in assay [10], -0.43 (inactive); in assay [12], -0.914 (inactive); in assay [13] it was -0.299 (inactive); in assay [14], 0.54 (inactive); in assay [15], -0.0392 (inactive).

For `O=C1O[C@H](c2ccccc2)[C@H](c2ccccc2)N2[C@H]1[C@@H](C(=O)N1CCCCCCC1)[C@]1(C(=O)Nc3ccc(C#CCCO)cc31)[C@H]2c1ccc(OCCO)cc1`, the composite z-score in assay [1] stood at 2.99; in [2], 1.36; in [3], 5.23; in assay [4] it was 0.97; in assay [5], 1.52; in [6], 1.27. Further, the composite z-score turned out to be 1.92 in assay [8]; 1.64 in assay [9]; 2.02 in assay [11]; 4.02 in [16]; 1.82 in assay [17]; 3.41 in assay [18]. In addition, the composite z-score was 3.46 in assay [19] and 2.35 in assay [20]. Also, the z-score in [7] was -0.421; in assay [10], -0.264 (inactive); in assay [12], -2.18 (inactive); in assay [13], 0.278 (inactive); in assay [14], -1.42 (inactive); in [15], -0.757 (inactive).

For `CN(C)CCCCCCNC(=O)[C@@H]1C[C@@H]2C(=O)NCC(=O)N2[C@@H]1c1ccc(O)cc1`, the composite z-score was 2.07 in [1]; 1.18 in [2]; 1.28 in assay [3]; 0.842 in assay [4]; 1.42 in assay [5]; 1.65 in assay [6]. Further, the composite z-score in [8] was 1.68; in [9], 0.974; in [11], 0.781; in assay [16], 0.28; in assay [17] it was -0.102; in assay [18] it was 0.97. Also, the values for the composite z-score in assay [19] and in assay [20] were 1.32 and 1.93, respectively. In addition, the z-score was -0.736 in assay [7]; 0.335 (inactive) in [10]; -0.981 (inactive) in assay [12]; -0.162 (inactive) in assay [13]; 0.147 (inactive) in [14]; 0.625 (inactive) in [15].

Regarding `C/C=C/[C@@H](CCn1cc([C@H](O)c2ccccc2)nn1)[Si](C)(C)c1ccc(OC)cc1`, the composite z-score in assay [1] is 0.0974; in assay [2] it was -0.253; in [3], 0.0213; in assay [4], -0.267; in assay [5], -0.673; in [6] it was -0.62. The composite z-score in assay [8] was -0.337; in assay [9] it was 0.418; in [11] it was 0.303; in assay [16], -0.514; in [17], -0.253; in assay [18], 0.154. In addition, the composite z-score in assay [19] was -0.575; in [20] it was -0.0723. The z-score in assay [7] was 0.947; in assay [10] it was 0.273 (inactive); in assay [12], -3.67 (inactive); in assay [13] it was 0.214 (inactive); in assay [14], 3.3 (inactive); in assay [15], 0.128 (inactive).

As to `O=C1O[C@H](c2ccccc2)[C@H](c2ccccc2)N2[C@H]1[C@@H](C(=O)NC[C@H](O)c1ccccc1)[C@]1(C(=O)Nc3ccccc31)[C@H]2c1ccccc1OCCO`, the composite z-score in assay [1] came to 2.24; in assay [2] it was 1.22; in [3], 0.271; in [4], 0.916; in assay [5], 0.455; in [6], 0.538. For the same compound, the composite z-score in assay [8] was 0.799; in [9], 0.356; in [11] it was -0.0435; in assay [16] it was -0.164; in assay [17], 0.0841; in [18], 0.735. In addition, the values for the composite z-score in [19] and in assay [20] were 1.18 and 1.29, respectively. Besides, the z-score in assay [7] is -0.789; in assay [10], -11 (active); in assay [12], -6.33 (inactive); in [13], -0.908 (inactive); in assay [14] it was -0.581 (inactive); in assay [15], -0.563 (inactive).

The record behind these values is PubChem BioAssay.
